Consider 32 molecules from PubChem BioAssay (NCATS).

Molecules are shown by their SMILES. Results filed as inconclusive are left out. Unmarked numbers belong to inactive results. The source made the active and inactive calls. The call rests on the fitted dose curve; in most records, active means well fitted cell-killing curve with a large enough effect; inconclusive means small, poorly fitted or top-dose-only effect, or effect the other way; inactive means no such curve, though single readings can be large or run the other way.
Further: nearly all actives have a fitted effect of over 30% in size.
Potency means the concentration at half of the fitted maximal effect.

One test in a line: Quantitative High-Throughput drug screen in 47 multiple myeloma cell lines against the NCATS MIPE library collection: PCM6_Riken cell viability assay (AID 1919870).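 On viability (% of control): 100% = DMSO-only wells and 0% = media-only wells.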 The conditions noted are these: CellTiter-Glo ATP, 48 h; series mostly up to 45.8 µM; viability (% of control): at the top concentration. The essentials:
(§1)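 ATP-based luminescence (CellTiter-Glo, 5 min RT incubation) quantified surviving cells following two days' treatment with MIPE 4.0 agents at 37 °C, 5% CO2.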
In general terms: ATP-based viability assays read luminescence as a measure of living cells.
Regarding `CCCNC(=O)Nc1ccc(Oc2ncnc3cc(OC)c(OC)cc23)cc1Cl`, the “viability (% of control)” value is 101%.

As to `O=C(O)CO.[NH2-].[NH2-].[Pt+2]`, the “viability (% of control)” value was 106%. On the same count and under the same terms, as for `O=C1CCC[C@@H]2[C@H]3CCC[N+]4([O-])CCC[C@@H](CN12)[C@@H]34` (stereo partly drawn), the figure is 93.3%. Regarding `CC1(C)CCC(c2ccc(Cl)cc2)=C(CN2CCN(c3ccc(C(=O)NS(=O)(=O)c4ccc(N[C@H](CCN5CCOCC5)CSc5ccccc5)c(S(=O)(=O)C(F)(F)F)c4)cc3)CC2)C1`, the Potency was 26.4 nM (active). `O=c1[nH]c(=O)n(C2CCCO2)cc1F` (stereo not drawn): the “viability (% of control)” value was 88.6% [at 92.2 µM].

For `CCNC(=O)Nc1ccc2ncc(Nc3ccc(C)cc3)nc2n1`, the Potency is 935 nM (active). For `Cc1ccc(C(=O)Nc2cccc(C(F)(F)F)c2)cc1-c1ccc2nc(NCCN3CCOCC3)ncc2c1`, the Potency was 5900 nM (active). Still for that read-out and setting: the same measure for `COc1ccc(-c2cc3c(C)nc(N)nc3n(C3CCC(OCCO)CC3)c2=O)cn1` (stereo not drawn): 264 nM (active); for `c1cc(-c2cnn3cc(-c4ccc(OCCN5CCCCC5)cc4)cnc23)ccn1`: 1870 nM (active). As to `COc1cccc(Nc2c(C(N)=O)cnc3c(C)cc(S(=O)(=O)c4cccc(C(=O)N(C)C)c4)cc23)c1`, the “viability (% of control)” value was 118% [at 23.2 µM]. In the case of `C[C@@H](Oc1cc(-n2cnc3ccc(CN4CCN(C)CC4)cc32)sc1C(N)=O)c1ccccc1C(F)(F)F`, the Potency was 13200 nM (active). For the molecule `CC(C)Nc1cc(C(F)(F)F)cc2nc(NC(=O)c3cccnc3)nn12`, the “viability (% of control)” value was 102%. With `CC=CC1=C(C(=O)O)N2C(=O)[C@H](NC(=O)[C@H](N)c3ccc(O)cc3)[C@@H]2SC1`, the “viability (% of control)” value is 89.9%. As to `NCC(=O)Nc1ccc(-n2nc(C(F)(F)F)cc2-c2ccc3c(ccc4ccccc43)c2)cc1`, the Potency is 20900 nM (active).

In the case of `CC(=O)SC[C@@H](C)C(=O)N1CCC[C@H]1C(=O)N[C@@H](Cc1ccccc1)C(=O)O`, the “viability (% of control)” value is 113%.

Turning to `CC(O)C1C(=O)N2C(C(=O)O)=C(SC3CNC(C(=O)N(C)C)C3)C(C)C12` (stereo not drawn), the “viability (% of control)” value was 80.7%.

A further test in a line: Quantitative High-Throughput drug screen in 47 multiple myeloma cell lines against the NCATS MIPE library collection: RPMI8226_ATCC cell viability assay (AID 1919871). The following applies: RPMI8226 myeloma viability, CellTiter-Glo ATP luminescence, 48 h; series mostly up to 45.8 µM; viability (% of control): at the top concentration. In a few lines: as §1
For `c1ccc2c(CCNc3ccc(Nc4ccncc4)cc3)c[nH]c2c1`, the Potency is 20900 nM (active). On the same count and under the same terms, the same measure for `O=C(O)c1ccc2c(c1)nc(Nc1cccc(Cl)c1)c1ccncc12`: 18700 nM (active). With `O=C(O)Cn1nnc(-c2cc(N3CCC(Oc4cc(F)ccc4Br)CC3)no2)n1`, the “viability (% of control)” value is 128%. Regarding `Cc1[nH]c2ccccc2c1CCNCc1ccc(C=CC(=O)NO)cc1`, the Potency is 118 nM (active). On the same count and under the same terms, the same measure for `Nc1ccccc1NC(=O)c1ccc(CNc2nccc(-c3cccnc3)n2)cc1`: 2640 nM (active). With `Cc1cn2cc(C(=O)N(C)CCO)cc(N[C@@H]3CCOc4cccc(C)c43)c2n1`, the “viability (% of control)” value was 119%. As for `CCCn1c(=O)c2[nH]c(-c3cnn(Cc4cccc(C(F)(F)F)c4)c3)nc2n(CC)c1=O`, the Potency is 7430 nM (active). Same read-out and setting: the same measure for `O=C(C=Cc1cccnc1)NCCCCC1CCN(C(=O)c2ccccc2)CC1`: 93.5 nM (active); for `CNC(=O)c1c(F)cccc1Nc1nc(Nc2cc3c(cc2OC)CCN3C(=O)CN(C)C)nc2[nH]ccc12`: 2350 nM (active). As for `COc1c(N2C[C@@H]3CCCN[C@H]3C2)c(F)cc2c(=O)c(C(=O)O)cn(C3CC3)c12`, the “viability (% of control)” value was 111%.

As to `COc1cccc(-c2ccc(NC(=O)C3=C(C(=O)O)CCC3)c(F)c2)c1`, the Potency was 13200 nM (active). For the molecule `CC=C1NC(=O)[C@H]2CSSCCC=C[C@H](CC(=O)N[C@H](C(C)C)C(=O)N2)OC(=O)[C@H](C(C)C)NC1=O`, the Potency is 26.4 nM (active). Still for that read-out and setting: the same measure for `Cc1cc(CN2CCN(c3c(Br)cnc4nc(-c5ccc(N6CCN(C)CC6)cc5)[nH]c34)CC2)no1`: 29600 nM (active); for `COc1cc(C(=O)N2CCC(N3CCN(C)CC3)CC2)ccc1Nc1ncc2c(n1)N(C)c1ccccc1C(=O)N2C`: 10500 nM (active). On to `CCCNC(=O)Nc1ccc(Oc2ncnc3cc(OC)c(OC)cc23)cc1Cl`, for which the Potency was 935 nM (active).

Regarding `O=C(O)CO.[NH2-].[NH2-].[Pt+2]`, the “viability (% of control)” value was 141%.

In the case of `CC1(C)CCC(c2ccc(Cl)cc2)=C(CN2CCN(c3ccc(C(=O)NS(=O)(=O)c4ccc(N[C@H](CCN5CCOCC5)CSc5ccccc5)c(S(=O)(=O)C(F)(F)F)c4)cc3)CC2)C1`, the Potency is 2960 nM (active). For the molecule `Cc1c(Cn2c(C)nc3c(C(=O)O)cc(N4CCOCC4)cc32)cccc1C(F)(F)F`, the “viability (% of control)” value was 109%. In the case of `CN[C@H]1CCc2cc(OC)c(OC)c(OC)c2-c2ccc(OC)c(=O)cc21`, the Potency was 8.3 nM (active).

In the case of `O=c1[nH]c(=O)n(C2CCCO2)cc1F` (stereo not drawn), the “viability (% of control)” value was 102% [at 92.2 µM]. As to `Cc1ccc(C(=O)Nc2cccc(C(F)(F)F)c2)cc1-c1ccc2nc(NCCN3CCOCC3)ncc2c1`, the Potency was 5900 nM (active). On the same count and under the same terms, as for `COc1ccc(-c2cc3c(C)nc(N)nc3n(C3CCC(OCCO)CC3)c2=O)cn1` (stereo not drawn), the figure is 26.4 nM (active); as for `c1cc(-c2cnn3cc(-c4ccc(OCCN5CCCCC5)cc4)cnc23)ccn1`, 16600 nM (active).

Turning to `COc1cccc(Nc2c(C(N)=O)cnc3c(C)cc(S(=O)(=O)c4cccc(C(=O)N(C)C)c4)cc23)c1`, the “viability (% of control)” value is 110% [at 23.2 µM].

With `CC(C)Nc1cc(C(F)(F)F)cc2nc(NC(=O)c3cccnc3)nn12`, the “viability (% of control)” value was 119%. The same measure, in the same setting: the same measure for `CC=CC1=C(C(=O)O)N2C(=O)[C@H](NC(=O)[C@H](N)c3ccc(O)cc3)[C@@H]2SC1`: 117%; for `CC(=O)SC[C@@H](C)C(=O)N1CCC[C@H]1C(=O)N[C@@H](Cc1ccccc1)C(=O)O`: 122%.
